The results in this text go back to PMC8384837, “Expanding the binding specificity for RNA recognition by a PUF domain”.

Holding throughout (assay): yeast three-hybrid, YBZ-1, SC-Leu-His + 0.5 mM 3-AT, 4 days
Common to all, as to details: tags: N-Gal4 AD-HA kept; label: inside an RPR1-promoter hybrid RNA with tandem MS2 sites; ssRNA

Test [1] concerns the target PUM1 PUF domain R5-TKR (Homo sapiens, UniProt Q14671 828-1176, C1007T;R1008K;Q1011R). Summed up: (§1)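 The interaction score is the log change in how often each variant appears, from input to selection. Frequencies came from PCR-amplified, Illumina-sequenced repeat regions of Pumilio-1 PUF domain libraries grown in strain YBZ-1 (LexA–MS2 coat fusion, HIS3 reporter) alongside matching RNA elements. Input plates were SC-Leu and selection plates were SC-Leu-His + 0.5 mM 3-AT, each for four days, and the log2 calculation used a pseudocount of 1 where a variant was absent.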

The target of test [2] is PUM1 PUF domain R5-KAD (Homo sapiens, UniProt Q14671 828-1176, C1007K;R1008A;Q1011D). Summed up:
as §1

The target of test [3] is PUM1 PUF domain R5-DLR (Homo sapiens, UniProt Q14671 828-1176, C1007D;R1008L;Q1011R). Summed up: as §1
The target of test [4] is PUM1 PUF domain R3-GRV (Homo sapiens, UniProt Q14671 828-1176, C935G;Q939V). Summed up:
as §1

Test [5] concerns the target PUM1 PUF domain R8-GWQ (Homo sapiens, UniProt Q14671 828-1176, N1122G;Y1123W). Summed up: as §1
The target in test [6] is PUM1 PUF domain R4-HNI (Homo sapiens, UniProt Q14671 828-1176, N971H;H972N;Q975I). Summed up: as §1
The target in test [7] is PUM1 PUF domain R4-SNF (Homo sapiens, UniProt Q14671 828-1176, N971S;H972N;Q975F). Summed up:
as §1

The target of test [8] is PUM1 PUF domain R1-TFE (Homo sapiens, UniProt Q14671 828-1176, S863T;R864F;Q867E). Summed up: as §1

Chain of PUM1 PUF domain R5-KAD (Q14671 828-1176 C1007K/R1008A/Q1011D): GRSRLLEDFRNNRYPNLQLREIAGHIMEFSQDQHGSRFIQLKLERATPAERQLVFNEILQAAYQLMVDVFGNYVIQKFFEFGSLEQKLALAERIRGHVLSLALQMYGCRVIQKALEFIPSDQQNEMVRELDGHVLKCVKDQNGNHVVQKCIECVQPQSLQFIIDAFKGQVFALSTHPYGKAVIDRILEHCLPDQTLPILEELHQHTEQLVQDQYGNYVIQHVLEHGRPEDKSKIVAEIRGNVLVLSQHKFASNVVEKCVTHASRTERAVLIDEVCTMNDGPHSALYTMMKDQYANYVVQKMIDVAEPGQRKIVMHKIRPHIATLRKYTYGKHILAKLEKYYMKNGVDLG
Chain of PUM1 PUF domain R5-TKR (Q14671 828-1176 C1007T/R1008K/Q1011R): as the sequence (Q14671 828-1176 C1007K/R1008A/Q1011D) above, with K180T, A181K, D184R counted along it
Chain of PUM1 PUF domain R4-SNF (Q14671 828-1176 N971S/H972N/Q975F): as the sequence (Q14671 828-1176 C1007K/R1008A/Q1011D) above, with N144S, H145N, Q148F, K180C, A181R, D184Q counted along it
Chain of PUM1 PUF domain R5-DLR (Q14671 828-1176 C1007D/R1008L/Q1011R): as the sequence (Q14671 828-1176 C1007K/R1008A/Q1011D) above, with K180D, A181L, D184R counted along it

Regarding “GGCUAGAACUAGUGGAUCCCCCGGCGCCCGGCGGCUCGAGCCCGGGUAAGUGUCAAUAGUCUGCAUGCCGCCGGGCGCCAUGCCUGCAGGUCGACUCUAGAAAACAUG”, the binding signal in test [1] is 6.59 log2 enrichment (interaction score); in test [2], 2.78 log2 enrichment (interaction score); in test [3], 4.71 log2 enrichment (interaction score). In the case of “GGCUAGAACUAGUGGAUCCCCCGGCGCCCGGCGGCUCGAGCCCGGGUAAGUGUAAAUAGUCUGCAUGCCGCCGGGCGCCAUGCCUGCAGGUCGACUCUAGAAAACAUG”, the binding signal is 2.81 log2 enrichment (interaction score) in test [4] and 2.82 log2 enrichment (interaction score) in test [5]. As for “GGCUAGAACUAGUGGAUCCCCCGGCGCCCGGCGGCUCGAGCCCGGGUAAGUGUAAUUAGUCUGCAUGCCGCCGGGCGCCAUGCCUGCAGGUCGACUCUAGAAAACAUG”, the binding signal in test [4] was 1.12 log2 enrichment (interaction score). Take “GGCUAGAACUAGUGGAUCCCCCGGCGCCCGGCGGCUCGAGCCCGGGUAAGCGUAAAUAGUCUGCAUGCCGCCGGGCGCCAUGCCUGCAGGUCGACUCUAGAAAACAUG”: the binding signal in test [5] is 3.56 log2 enrichment (interaction score). With “GGCUAGAACUAGUGGAUCCCCCGGCGCCCGGCGGCUCGAGCCCGGGUAAGUGUAUAUAGUCUGCAUGCCGCCGGGCGCCAUGCCUGCAGGUCGACUCUAGAAAACAUG”, the binding signal in test [6] is 4.84 log2 enrichment (interaction score). As for “GGCUAGAACUAGUGGAUCCCCCGGCGCCCGGCGGCUCGAGCCCGGGUAAGUGUACAUAGUCUGCAUGCCGCCGGGCGCCAUGCCUGCAGGUCGACUCUAGAAAACAUG”, the binding signal in test [7] was 3.39 log2 enrichment (interaction score). In the case of “GGCUAGAACUAGUGGAUCCCCCGGCGCCCGGCGGCUCGAGCCCGGGUAAGUGUAAAUGGUCUGCAUGCCGCCGGGCGCCAUGCCUGCAGGUCGACUCUAGAAAACAUG”, the binding signal in test [8] was 6.33 log2 enrichment (interaction score).

In the case of “GGCUAGAACUAGUGGAUCCCCCGGCGCCCGGCGGCUCGAGCCCGGGUAAGUGUAAAUUGUCUGCAUGCCGCCGGGCGCCAUGCCUGCAGGUCGACUCUAGAAAACAUG”, the binding signal in test [8] is 3.49 log2 enrichment (interaction score).
